In one assay the test system is MCC-13. Nature of the assay: qHTS assay to identify novel small-molecules to repurpose for Merkel cell carcinoma treatment (AID 1296009). Also: nearly all actives have a fitted effect of over 60% in size. Also: potency is read from the fitted curve at half-maximal effect. Particulars: MCC and control cell lines, CellTiter-Glo viability, 72 h; series mostly up to 46 µM. The method, boiled down: (§1)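 Cells were incubated with compound for 72 hr at 37 degree celsius before CellTiter-Glo addition. Luminescence was normalized with no-cell wells as full cytotoxicity and DMSO as baseline.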

The subject of a further assay is MCC-26. The description is as above. The following applies: MCC and control cell lines, CellTiter-Glo viability, 72 h; series mostly up to 46 µM. The method, boiled down:
as §1

For the next assay, the system named is MKL-1. The assay is described as above. The following applies: MCC and control cell lines, CellTiter-Glo viability, 72 h; series mostly up to 46 µM. The method, boiled down:
as §1
(In general: Cellular ATP, detected with luciferase, serves as a proxy for viable cell number.)

The test system of a further assay is MKL-2. The description is as above. Particulars: MCC and control cell lines, CellTiter-Glo viability, 72 h; series mostly up to 46 µM. An outline of the steps:
as §1

The next assay deals with UISO. The description is as above. The following applies: MCC and control cell lines, CellTiter-Glo viability, 72 h; series mostly up to 46 µM. The method, boiled down:
as §1

A further assay relates to WaGa. The assay is described as above. Particulars: MCC and control cell lines, CellTiter-Glo viability, 72 h; series mostly up to 46 µM. The method, boiled down:
as §1

The next assay relates to C33A. The assay is described as follows: Primary qHTS to identify gynecologic anti-cancer compounds using libraries of approved drugs and bioactive compounds (AID 1345084). Also: nearly all actives have a fitted effect of over 55% in size. Particulars: Gynecologic cancer cell panel viability, ATPlite luminescence, 48 h; series mostly up to 57.5 µM. The method, boiled down:
(§2)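 Five-point cytotoxicity, 48 h drug exposure at 37 C, 5% CO2, on cells seeded 16 h beforehand. ATP content read by ATPlite luminescence.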
Background: qHTS replaces the single test concentration by a dilution series.

In a further assay the test system is CAOV3. The assay is described as above. The following applies: Gynecologic cancer cell panel viability, ATPlite luminescence, 48 h; series mostly up to 57.5 µM. The method, boiled down:
as §2

In the next assay the test system is CASKI. The assay is described as above. The following applies: Gynecologic cancer cell panel viability, ATPlite luminescence, 48 h; series mostly up to 57.5 µM. An outline of the steps:
as §2

For the next assay, the system named is Es-2. The description is as above. Particulars: Gynecologic cancer cell panel viability, ATPlite luminescence, 48 h; series mostly up to 57.5 µM. The method, boiled down:
as §2

The subject of the next assay is HeLa. Described as above. The following applies: Gynecologic cancer cell panel viability, ATPlite luminescence, 48 h; series mostly up to 57.5 µM. The method, boiled down:
as §2

Another assay deals with Hek293T. The assay is described as above. The following applies: Gynecologic cancer cell panel viability, ATPlite luminescence, 48 h, control line for the selectivity index; series mostly up to 57.5 µM. An outline of the steps: as §2
The next assay concerns JEG-3. The assay is described as above. Particulars: Gynecologic cancer cell panel viability, ATPlite luminescence, 48 h; series mostly up to 57.5 µM. An outline of the steps:
as §2

The test system of a further assay is OV90. Described as above. Particulars: Gynecologic cancer cell panel viability, ATPlite luminescence, 48 h; series mostly up to 57.5 µM. An outline of the steps:
as §2

Another assay deals with PA-1. The assay is described as above. The following applies: Gynecologic cancer cell panel viability, ATPlite luminescence, 48 h; series mostly up to 57.5 µM. The method, boiled down: as §2
The next assay concerns SKOV3. Described as above. The following applies: Gynecologic cancer cell panel viability, ATPlite luminescence, 48 h; series mostly up to 57.5 µM. An outline of the steps: as §2
The test system of a further assay is Tov-21-G. The assay is described as above. The following applies: Gynecologic cancer cell panel viability, ATPlite luminescence, 48 h; series mostly up to 57.5 µM. An outline of the steps:
as §2

Another assay has as its system Tov112D. The description is as above. The following applies: Gynecologic cancer cell panel viability, ATPlite luminescence, 48 h; series mostly up to 57.5 µM. An outline of the steps: as §2
Assay [1] is described as follows: Drug repurposing screens with cells derived from glioblastoma tumor samples (AID 1345199). Also: nearly all actives have a fitted effect of over 40% in size. The following applies: GBM patient neurospheres viability, ATP luminescence, 48 h; Potency: tumour line A unless noted; series mostly up to 45.9 µM. The method, boiled down: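 Four patient lines of CD133+ GBM neurospheres were screened at several concentrations; hits were retested in those lines plus three slower-growing GBM lines, using 48-hour treatment and ATP-based viability.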

Records with an inconclusive call do not appear. Activity calls are given as the source filed them. Calls follow the shape of the dose curve; as a rule, active = well fitted curve in the direction sought with a large enough effect; inconclusive = small, poorly fitted or top-dose-only effect, or another doubt; inactive = no such curve, though single readings can be large; an effect the other way counts as inactive or inconclusive.

As for `CC(=O)N(C)c1cccc(-c2ccnc3c(C(=O)c4cccs4)cnn23)c1`, the Potency entry in the assay with MCC-13, in the assay with MCC-26, in the assay on MKL-1, with MKL-2, in the assay on UISO and in the assay with WaGa was “inactive” each time. For the same compound, the Potency entry in the assay with C33A, in the assay with CAOV3, with CASKI, with Es-2, with HeLa and in the assay with Hek293T was “inactive” each time. For the same compound, the Potency entry with JEG-3, in the assay with OV90, in the assay with PA-1, in the assay on SKOV3, in the assay with Tov-21-G and in the assay with Tov112D was “inactive” in each case.

In the case of `COC(=O)c1cncn1C(C)c1ccccc1` (configuration not stated), the Potency entry in the assay with MCC-13, with MCC-26, in the assay with MKL-1, with MKL-2, with UISO and in the assay on WaGa was “inactive” in each case. For the same compound, the Potency result in the assay on C33A, in the assay with CAOV3, in the assay with CASKI, in the assay with Es-2, in the assay with HeLa and in the assay on Hek293T was “inactive” in each case. Further, the Potency entry with JEG-3, in the assay with OV90, in the assay on PA-1, in the assay with SKOV3, in the assay with Tov-21-G and in the assay on Tov112D was “inactive” throughout. Also, the Potency result in assay [1] is “inactive”.

As for `NC1CC1c1ccccc1` (configuration not stated), the Potency entry in the assay on MCC-13, with MCC-26, in the assay on MKL-1, in the assay with MKL-2, in the assay with UISO and with WaGa was “inactive” throughout.

As to `c1ccc2c(CN3CCNCC3)cccc2c1`, the Potency entry in the assay with MCC-13, in the assay with MCC-26, in the assay with MKL-1, in the assay with MKL-2, in the assay with UISO and in the assay with WaGa was “inactive” in each case.

`C[C@]12CC[C@@H]3[C@@H](CCC4=CC(=O)CC[C@@H]43)[C@@H]1CC[C@@H]2OC(=O)CCc1ccccc1`: the Potency result with MCC-13, in the assay on MCC-26, in the assay on MKL-1, in the assay with MKL-2, in the assay on UISO and in the assay with WaGa was “inactive” throughout.

For the compound `O=c1cccc2n1CC1CNC[C@H]2C1`, the Potency result with MCC-13, in the assay with MCC-26 and in the assay on UISO was “inactive” throughout. For the same compound, the Potency in the assay on MKL-1 is 14800 nM (active); with MKL-2 it was 2640 nM (active); in the assay on WaGa, 2350 nM (active).

In the case of `C[C@]12Cc3cn[nH]c3C[C@@H]1CC[C@@H]1[C@H]2CC[C@@]2(C)[C@H]1CC[C@]2(C)O`, the Potency entry in the assay with MCC-13, with MCC-26, with MKL-1, in the assay with MKL-2, with UISO and in the assay with WaGa was “inactive” each time.

For `C[C@]12CC[C@H]3[C@@H](CCC4=CC(=O)CC[C@@]43C)[C@H]1CC[C@H]2OC(=O)CCC1CCCC1`, the Potency result in the assay with MCC-13, with MCC-26, in the assay with MKL-1, with MKL-2, with UISO and with WaGa was “inactive” each time.

As for `C#CC1(O)CCC2C3CCC4=CC(=O)CCC4(C)C3CCC21C` (configuration not stated), the Potency entry in the assay on MCC-13, in the assay with MCC-26, with MKL-1, with MKL-2, in the assay with UISO and in the assay on WaGa was “inactive” in each case.

Regarding `CC(=O)OCC1=C(C(=O)O)N2C(=O)[C@@H](N)[C@@H]2SC1`, the Potency result in the assay with MCC-13, in the assay with MCC-26, in the assay with MKL-1, with MKL-2, in the assay with UISO and with WaGa was “inactive” in each case.

`CN[C@@H](C)[C@H](O)c1ccccc1`: the Potency result in the assay on MCC-13, in the assay with MCC-26, in the assay with MKL-1, in the assay on MKL-2, in the assay with UISO and with WaGa was “inactive” in each case. Also, the Potency entry in the assay with C33A, in the assay on CAOV3, in the assay on CASKI, in the assay on Es-2, in the assay with HeLa and in the assay with Hek293T was “inactive” each time. Further, the Potency entry in the assay on JEG-3, in the assay with OV90, with PA-1, in the assay with SKOV3, with Tov-21-G and in the assay with Tov112D was “inactive” each time. The Potency entry in assay [1] was “inactive”.

`CCOP(=O)(NC(C)C)Oc1ccc(SC)c(C)c1` (configuration not stated): the Potency entry in the assay with MCC-13, in the assay with MCC-26, in the assay on MKL-1, in the assay with MKL-2, in the assay on UISO and in the assay with C33A was “inactive” each time. Also, the Potency result in the assay on CASKI, in the assay on Es-2, in the assay on HeLa, with Hek293T, in the assay with JEG-3 and with PA-1 was “inactive” throughout. In addition, the Potency entry (in the assay with Tov-21-G; with Tov112D; in assay [1]) was “inactive” each time.

As to `O=C(NCC1CCOCC1)c1cnc(Nc2ccc(Cl)cc2Cl)nc1C(F)(F)F`, the Potency entry in the assay with MCC-13, with MCC-26, with MKL-1, with MKL-2, in the assay with UISO and with WaGa was “inactive” in each case. Moreover, the Potency result in the assay with C33A, in the assay with CASKI, with Es-2, with HeLa, in the assay on Hek293T and in the assay on JEG-3 was “inactive” in each case. Moreover, the Potency entry in the assay with OV90, with PA-1, in the assay with SKOV3, with Tov-21-G and with Tov112D was “inactive” each time.

For the compound `Nc1ccc(Sc2ccc(N)cc2)cc1`, the Potency result with MCC-13, in the assay on MCC-26, with MKL-1, with MKL-2, with UISO and in the assay with WaGa was “inactive” each time. Also, the Potency result in the assay with C33A, with CASKI, in the assay with Es-2, with HeLa, in the assay with Hek293T and with JEG-3 was “inactive” in each case. Besides, the Potency entry with SKOV3, in the assay on Tov-21-G and with Tov112D was “inactive” throughout.

Turning to `CC(C)(C)NC[C@H](O)c1ccc(O)cc1Cl`, the Potency result with MCC-13, with MCC-26, in the assay with MKL-1, with MKL-2, with UISO and with WaGa was “inactive” each time. For the same compound, the Potency entry in the assay with CASKI, with Es-2, in the assay with HeLa, in the assay on Hek293T, with JEG-3 and with OV90 was “inactive” throughout. For the same compound, the Potency result (with Tov-21-G; with Tov112D; in assay [1]) was “inactive” each time.

In the case of `O=[N+]([O-])/N=C1\NCCN1Cc1ccc(Cl)nc1`, the Potency result in the assay with MCC-13, in the assay on MCC-26, in the assay on MKL-1, in the assay on MKL-2, in the assay on UISO and in the assay with WaGa was “inactive” throughout. For the same compound, the Potency entry in the assay on C33A, with CASKI, with Es-2, with HeLa, in the assay with Hek293T and in the assay with JEG-3 was “inactive” throughout. The Potency result with OV90, in the assay on PA-1, in the assay with SKOV3, in the assay on Tov-21-G and in the assay with Tov112D was “inactive” throughout.

Regarding `CCCCCCCCCC(CC)c1ccc(S(=O)(=O)O)cc1` (configuration not stated), the Potency entry with MCC-13, in the assay with MCC-26, in the assay on MKL-1, with MKL-2, with UISO and in the assay with WaGa was “inactive” throughout. Also, the Potency result in the assay with C33A, in the assay with CAOV3, with CASKI, in the assay with HeLa, in the assay with Hek293T and with JEG-3 was “inactive” in each case. Further, the Potency result (with PA-1; with Tov-21-G; with Tov112D; in [1]) was “inactive” each time.

For `Nc1ccc(Cl)cc1`, the Potency entry in the assay with MCC-13, with MCC-26, in the assay on MKL-1, with MKL-2, in the assay with UISO and with WaGa was “inactive” in each case. The Potency result with C33A, in the assay with CAOV3, in the assay on CASKI, with Es-2, with HeLa and in the assay on Hek293T was “inactive” each time. Moreover, the Potency entry (with JEG-3; with PA-1; in the assay on SKOV3; in the assay with Tov-21-G; in the assay on Tov112D; in assay [1]) was “inactive” each time.
